Experimental data taken from PubChem BioAssay AID1159580 (chemical genetic matrix, 2015).
Values joined by “and” are separate entries in the source; they are usually repeats but may differ in a detail not shown here. Equal values may be shown once. The campaign covered roughly 5,500 compounds. About 2,000 (36%) were called active. Inconclusive results (about 18%) are left out. Cut-off read from the data, not from the text of the source: active = normalized growth mostly below about 0.91 (no sharp cut-off); inconclusive = no clear call, values can overlap the other calls; inactive = mostly above about 0.92. This is one part of the list.

Assay: chemical genetic growth profiling, strain panel (AID 1159580);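 note: tested at 20 µM; growth read once vehicle control cultures reached saturation at 30 °C; 1 = growth at the plate median or of vehicle wells; lower values mean less growth of the strain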
Details: S. cerevisiae deletion strains, growth OD

Measured: normalized growth

CCCCOc1ccc(OCCCN2CCOCC2)cc1
0.653 (active) and 0.972 (inactive): locus YJL095W, strain BCK1, stronger effect = lower value
inactive: locus YAL013W, strain DEP1, stronger effect = lower value 0.994 | locus YAL030W, strain snc1, stronger effect = lower value 0.988 | locus YBL061C, strain skt5, stronger effect = lower value 0.955 | locus YBR009C, strain hhf1, stronger effect = lower value 0.96 | locus YBR023C, strain chs3, stronger effect = lower value 0.946 | locus YBR171W, strain sec66, stronger effect = lower value 0.942 | locus YBR229C, strain ROT2, stronger effect = lower value 1 | locus YBR231C, strain swc5, stronger effect = lower value 0.935 | locus YCL011C, strain gbp2, stronger effect = lower value 0.966 | locus YCL016C, strain dcc1, stronger effect = lower value 0.928 | locus YCL029C, strain bik1, stronger effect = lower value 0.938 | locus YCL069W, strain vba3, stronger effect = lower value 0.995 | locus YCR088W, strain abp1, stronger effect = lower value 0.997 | locus YDL005C, strain med2, stronger effect = lower value 1 | locus YDL040C, strain nat1, stronger effect = lower value 0.987 | locus YDL074C, strain BRE1, stronger effect = lower value 0.841 | locus YDL101C, strain DUN1, stronger effect = lower value 0.963 | locus YDL185W, strain tfp1, stronger effect = lower value 0.979 | locus YDR001C, strain nth1, stronger effect = lower value 0.983 | locus YDR137W, strain rgp1, stronger effect = lower value 0.913 | locus YDR150W, strain NUM1, stronger effect = lower value 0.984 | locus YDR159W, strain sac3, stronger effect = lower value 0.943 | locus YDR162C, strain NBP2, stronger effect = lower value 0.952 | locus YDR297W, strain sur2, stronger effect = lower value 0.968 | locus YDR334W, strain swr1, stronger effect = lower value 0.947 | locus YDR392W, strain spt3, stronger effect = lower value 0.868 | locus YEL003W, strain gim4, stronger effect = lower value 0.918 | locus YEL037C, strain rad23, stronger effect = lower value 0.98 | locus YEL061C, strain CIN8 (second series), stronger effect = lower value 0.973 | locus YEL061C, strain CIN8, stronger effect = lower value 0.931 | locus YER016W, strain bim1, stronger effect = lower value 0.983 | locus YER110C, stronger effect = lower value 0.922 | locus YER111C, strain swi4, stronger effect = lower value 0.962 | locus YER155C, strain BEM2, stronger effect = lower value 1.04 | locus YGL078C, strain dbp3, stronger effect = lower value 0.966 | locus YGL167C, strain pmr1, stronger effect = lower value 0.966 | locus YGL173C, strain kem1, stronger effect = lower value 0.929 | locus YGL227W, strain vid30, stronger effect = lower value 0.966 | locus YGL240W, strain doc1, stronger effect = lower value 0.965 | locus YGL253W, strain hxk2, stronger effect = lower value 0.94 | locus YHR027C, strain rpn1, stronger effect = lower value 0.953 | locus YHR079C, strain IRE1 (second series), stronger effect = lower value 0.93 | locus YHR079C, strain IRE1, stronger effect = lower value 0.979 | locus YHR094C, strain hxt1, stronger effect = lower value 0.997 | locus YHR129C, strain ARP1, stronger effect = lower value 0.99 | locus YHR200W, strain rpn10, stronger effect = lower value 0.961 | locus YIL073C, strain SPO22, stronger effect = lower value 0.804 | locus YIL125W, strain kgd1, stronger effect = lower value 1 | locus YIR030C, strain dcg1, stronger effect = lower value 0.976 | locus YJL092W, strain hpr5, stronger effect = lower value 0.992 | locus YJL095W, strain BCK1 (second series), stronger effect = lower value 0.962 | locus YJL115W, strain asf1, stronger effect = lower value 0.954 | locus YJL134W, strain LCB3, stronger effect = lower value 0.999 | locus YJL154C, strain vps35, stronger effect = lower value 0.995 | locus YJL164C, strain tpk1, stronger effect = lower value 0.918 | locus YJL168C, strain set2, stronger effect = lower value 0.976 | locus YJL187C, strain SWE1, stronger effect = lower value 0.957 | locus YJR043C, strain POL32, stronger effect = lower value 0.934 | locus YJR066W, strain TOR1, stronger effect = lower value 0.884
active: locus YAL021C, strain ccr4, stronger effect = lower value 0.829 | locus YAL026C, strain drs2, stronger effect = lower value 0.0964 | locus YBR021W, strain FUR4, stronger effect = lower value 1.16 [resistant] | locus YBR279W, strain paf1, stronger effect = lower value 0.918 | locus YDL035C, strain GPR1, stronger effect = lower value 0.855 | locus YDL134C, strain PPH21, stronger effect = lower value 0.823 | locus YDL192W, strain arf1, stronger effect = lower value 0.893 | locus YDR069C, strain doa4, stronger effect = lower value 0.883 | locus YDR101C, strain arx1, stronger effect = lower value 0.916 | locus YDR195W, strain ref2 1.21 [resistant] | locus YDR318W, strain mcm21, stronger effect = lower value 0.884 | locus YDR335W, strain msn5, stronger effect = lower value 0.904 | locus YDR388W, stronger effect = lower value 0.9 | locus YDR502C, strain sam2, stronger effect = lower value 0.872 | locus YER015W, strain faa2, stronger effect = lower value 0.925 | locus YER155C, strain BEM2 (second series), stronger effect = lower value 0.407 | locus YER167W, strain BCK2, stronger effect = lower value 0.838 | locus YFR010W, strain ubp6, stronger effect = lower value 0.884 | locus YGL086W, strain mad1, stronger effect = lower value 0.906 | locus YGL248W, strain PDE1, stronger effect = lower value 0.863 | locus YGR078C, strain PAC10, stronger effect = lower value 0.828 | locus YGR135W, strain pre9, stronger effect = lower value 0.784 | locus YGR229C, strain SMI1, stronger effect = lower value 0.598 | locus YGR252W, strain gcn5, stronger effect = lower value 0.588 | locus YHR013C, strain ard1, stronger effect = lower value 0.799 | locus YHR142W, strain chs7, stronger effect = lower value 0.817 | locus YIL066C, strain RNR3, stronger effect = lower value 0.719 | locus YJL129C, strain trk1, stronger effect = lower value 0.805 | locus YJL166W, strain qcr8, stronger effect = lower value 0.89 | locus YJL187C, strain SWE1 (second series), stronger effect = lower value 0.855
0.911 (active) and 0.965 (inactive): locus YHR030C, strain SLT2, stronger effect = lower value
